Reference: PMC7862700, “An all-to-all approach to the identification of sequence-specific readers for epigenetic DNA modifications on cytosine”

Assays:
Test in all cases: DAPPL (digital affinity profiling via proximity ligation, sequencing); 10 mM Tris-HCl pH 7.5, 50 mM NaCl, 1 mM DTT, 4% glycerol, room temperature, 30 min; GST-TFs on glutathione beads, 16-mer random dsDNA library, 0.1% formaldehyde crosslink after washing; high values mean tight binding
Settings in all cases: protein: recombinant; tags: N-terminal GST; dsDNA, one strand shown
[1] = molecular target: T1, FEV (Homo sapiens, UniProt Q99581 1-238)
T1 sequence: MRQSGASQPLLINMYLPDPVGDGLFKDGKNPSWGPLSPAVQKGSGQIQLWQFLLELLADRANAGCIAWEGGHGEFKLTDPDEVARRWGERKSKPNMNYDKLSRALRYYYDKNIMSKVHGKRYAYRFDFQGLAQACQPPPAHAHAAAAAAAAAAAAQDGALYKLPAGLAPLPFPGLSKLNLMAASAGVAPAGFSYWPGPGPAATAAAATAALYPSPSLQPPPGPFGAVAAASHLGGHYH
How it was run: (§1)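 Binding signal is given per hexamer as its read frequency for a factor divided by its frequency in the tag-only sample. GST-fused human transcription factors were expressed in yeast, captured on glutathione beads, barcoded with DNA and pooled with that sample, then incubated with 200 nmole of a 16-mer random double-stranded DNA library in Tris/NaCl/DTT/glycerol buffer for 30 min at room temperature. The pools were then washed, crosslinked, proximity-ligated, amplified by PCR and sequenced on an Illumina NextSeq500.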

[2] = molecular target: ETV5 (Homo sapiens, UniProt P41161 1-510)
How it was run: as §1

[3] = molecular target: T2, SPIC (Homo sapiens, UniProt Q8N5J4 1-248)
T2 sequence: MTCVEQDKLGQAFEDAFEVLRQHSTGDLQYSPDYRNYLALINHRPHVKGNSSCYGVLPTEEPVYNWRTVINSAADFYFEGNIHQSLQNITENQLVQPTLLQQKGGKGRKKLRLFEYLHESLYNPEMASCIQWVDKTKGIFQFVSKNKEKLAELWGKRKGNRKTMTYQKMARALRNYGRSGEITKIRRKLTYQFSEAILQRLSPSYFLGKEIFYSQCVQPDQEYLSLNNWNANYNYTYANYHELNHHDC
How it was run: as §1

[4] = molecular target: ELF4 (Homo sapiens, UniProt Q99607 1-663)
How it was run: as §1

[5] = molecular target: T3, ELK4 (Homo sapiens, UniProt P28324-2 1-405)
T3 sequence: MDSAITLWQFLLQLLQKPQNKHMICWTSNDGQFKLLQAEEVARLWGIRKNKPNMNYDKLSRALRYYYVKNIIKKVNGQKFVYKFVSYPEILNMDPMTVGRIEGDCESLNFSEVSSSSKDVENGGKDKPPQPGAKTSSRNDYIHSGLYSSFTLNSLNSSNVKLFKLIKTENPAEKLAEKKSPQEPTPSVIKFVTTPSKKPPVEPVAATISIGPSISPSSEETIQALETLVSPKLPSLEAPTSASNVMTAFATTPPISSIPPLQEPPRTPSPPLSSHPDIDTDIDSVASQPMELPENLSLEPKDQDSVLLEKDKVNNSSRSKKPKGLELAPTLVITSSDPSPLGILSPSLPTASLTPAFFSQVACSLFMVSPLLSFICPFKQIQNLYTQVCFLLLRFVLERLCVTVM
How it was run: as §1

[6] = molecular target: T4, ETV2 (Homo sapiens, UniProt O00321 1-342)
T4 sequence: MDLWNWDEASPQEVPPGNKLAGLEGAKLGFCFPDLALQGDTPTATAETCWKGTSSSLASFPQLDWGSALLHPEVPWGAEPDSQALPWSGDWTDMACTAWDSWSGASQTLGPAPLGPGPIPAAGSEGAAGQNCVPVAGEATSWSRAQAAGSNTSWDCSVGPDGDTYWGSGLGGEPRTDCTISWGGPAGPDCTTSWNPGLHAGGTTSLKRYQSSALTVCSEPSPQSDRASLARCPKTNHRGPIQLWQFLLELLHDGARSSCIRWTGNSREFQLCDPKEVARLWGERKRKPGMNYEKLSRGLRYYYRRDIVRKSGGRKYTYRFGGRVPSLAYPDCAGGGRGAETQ
How it was run: as §1

[7] = molecular target: T5, ELF3 (Homo sapiens, UniProt P78545 1-371)
T5 sequence: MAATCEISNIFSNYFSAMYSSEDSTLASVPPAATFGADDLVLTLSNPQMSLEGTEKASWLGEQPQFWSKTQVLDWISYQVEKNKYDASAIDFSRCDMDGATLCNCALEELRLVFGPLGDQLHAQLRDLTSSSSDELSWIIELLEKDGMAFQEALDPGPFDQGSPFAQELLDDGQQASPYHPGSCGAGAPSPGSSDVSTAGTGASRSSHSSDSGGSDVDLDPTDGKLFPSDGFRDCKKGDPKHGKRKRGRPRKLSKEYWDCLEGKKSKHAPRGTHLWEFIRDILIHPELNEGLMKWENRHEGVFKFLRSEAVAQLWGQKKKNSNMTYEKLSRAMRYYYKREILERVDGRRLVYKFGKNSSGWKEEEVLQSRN
How it was run: as §1

[8] = molecular target: ETV1 (Homo sapiens, UniProt P50549 1-477)
How it was run: as §1

[9] = molecular target: T6, ERF (Homo sapiens, UniProt P50548 1-548)
T6 sequence: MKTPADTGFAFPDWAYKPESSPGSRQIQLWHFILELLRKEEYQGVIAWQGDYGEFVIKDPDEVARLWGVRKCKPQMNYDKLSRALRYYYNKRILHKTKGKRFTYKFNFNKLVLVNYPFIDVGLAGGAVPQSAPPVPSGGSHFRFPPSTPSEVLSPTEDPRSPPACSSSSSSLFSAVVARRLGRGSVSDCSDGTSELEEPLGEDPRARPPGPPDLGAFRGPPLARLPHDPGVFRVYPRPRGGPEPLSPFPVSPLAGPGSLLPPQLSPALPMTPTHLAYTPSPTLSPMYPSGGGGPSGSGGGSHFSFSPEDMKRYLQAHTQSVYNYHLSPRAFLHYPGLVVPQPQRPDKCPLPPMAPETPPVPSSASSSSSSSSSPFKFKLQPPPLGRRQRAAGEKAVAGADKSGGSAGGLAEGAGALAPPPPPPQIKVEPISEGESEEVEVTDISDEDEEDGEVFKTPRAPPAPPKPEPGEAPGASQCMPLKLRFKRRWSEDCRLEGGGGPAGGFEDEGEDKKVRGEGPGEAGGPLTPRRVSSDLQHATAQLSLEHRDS
How it was run: as §1

[10] = molecular target: T7, ETV3L (Homo sapiens, UniProt Q6ZN32 1-361)
T7 sequence: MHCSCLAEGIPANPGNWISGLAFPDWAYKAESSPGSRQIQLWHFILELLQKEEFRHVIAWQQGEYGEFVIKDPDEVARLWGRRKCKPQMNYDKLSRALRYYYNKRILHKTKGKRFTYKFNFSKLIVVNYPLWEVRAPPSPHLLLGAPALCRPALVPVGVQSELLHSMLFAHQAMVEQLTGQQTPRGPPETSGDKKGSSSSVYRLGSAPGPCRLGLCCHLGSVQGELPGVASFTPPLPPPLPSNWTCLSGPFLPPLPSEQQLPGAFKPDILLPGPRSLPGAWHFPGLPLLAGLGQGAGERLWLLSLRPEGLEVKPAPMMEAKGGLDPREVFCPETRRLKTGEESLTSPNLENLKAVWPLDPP
How it was run: as §1

[11] = molecular target: T8, ETS2 (Homo sapiens, UniProt P15036 1-469)
T8 sequence: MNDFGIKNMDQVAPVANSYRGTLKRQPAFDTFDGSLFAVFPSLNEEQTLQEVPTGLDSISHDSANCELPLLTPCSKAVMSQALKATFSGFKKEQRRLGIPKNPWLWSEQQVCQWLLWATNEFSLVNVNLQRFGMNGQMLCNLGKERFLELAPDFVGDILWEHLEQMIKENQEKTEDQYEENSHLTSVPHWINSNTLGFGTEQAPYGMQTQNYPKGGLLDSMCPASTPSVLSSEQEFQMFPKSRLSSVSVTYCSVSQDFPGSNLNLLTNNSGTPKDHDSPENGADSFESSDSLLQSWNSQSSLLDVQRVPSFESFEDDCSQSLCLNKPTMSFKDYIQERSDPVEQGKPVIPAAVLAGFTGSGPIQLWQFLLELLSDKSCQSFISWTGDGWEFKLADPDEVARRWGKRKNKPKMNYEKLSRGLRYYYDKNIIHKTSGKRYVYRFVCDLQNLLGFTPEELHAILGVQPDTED
How it was run: as §1

[12] = molecular target: T9, SPDEF (Homo sapiens, UniProt O95238 1-335)
T9 sequence: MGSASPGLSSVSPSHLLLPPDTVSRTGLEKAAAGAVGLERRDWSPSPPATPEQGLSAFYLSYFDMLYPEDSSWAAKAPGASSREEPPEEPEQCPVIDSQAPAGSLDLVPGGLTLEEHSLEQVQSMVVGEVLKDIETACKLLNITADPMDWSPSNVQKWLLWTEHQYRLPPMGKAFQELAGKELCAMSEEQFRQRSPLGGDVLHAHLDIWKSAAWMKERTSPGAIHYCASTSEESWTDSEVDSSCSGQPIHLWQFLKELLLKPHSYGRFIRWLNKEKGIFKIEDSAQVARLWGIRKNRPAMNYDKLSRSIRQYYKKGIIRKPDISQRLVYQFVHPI
How it was run: as §1

[13] = molecular target: T10, ETV7 (Homo sapiens, UniProt Q9Y603 1-341)
T10 sequence: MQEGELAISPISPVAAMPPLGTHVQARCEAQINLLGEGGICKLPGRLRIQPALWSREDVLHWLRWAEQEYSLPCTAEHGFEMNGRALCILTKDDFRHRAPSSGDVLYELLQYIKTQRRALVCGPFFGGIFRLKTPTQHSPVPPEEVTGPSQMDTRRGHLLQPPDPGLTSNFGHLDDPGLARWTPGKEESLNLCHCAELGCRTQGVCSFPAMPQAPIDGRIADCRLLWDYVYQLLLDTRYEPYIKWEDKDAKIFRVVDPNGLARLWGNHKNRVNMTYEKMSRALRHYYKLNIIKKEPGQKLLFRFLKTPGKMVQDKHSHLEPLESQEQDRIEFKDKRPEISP
How it was run: as §1

[14] = molecular target: T11, ELF5 (Homo sapiens, UniProt Q9UKW6-2 1-255)
T11 sequence: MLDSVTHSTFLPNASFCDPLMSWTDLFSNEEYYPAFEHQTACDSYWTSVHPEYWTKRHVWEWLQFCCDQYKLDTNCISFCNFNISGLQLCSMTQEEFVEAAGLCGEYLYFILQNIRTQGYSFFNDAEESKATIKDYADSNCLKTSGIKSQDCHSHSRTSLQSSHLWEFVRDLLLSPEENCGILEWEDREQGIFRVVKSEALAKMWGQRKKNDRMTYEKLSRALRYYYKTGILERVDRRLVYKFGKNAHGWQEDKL
How it was run: as §1

[15] = molecular target: T12, ETV3 (Homo sapiens, UniProt P41162-2 1-143)
T12 sequence: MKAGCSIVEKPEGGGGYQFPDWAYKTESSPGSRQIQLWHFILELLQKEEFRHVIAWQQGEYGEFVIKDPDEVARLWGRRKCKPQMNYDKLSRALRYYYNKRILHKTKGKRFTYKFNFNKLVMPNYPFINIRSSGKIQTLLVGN
How it was run: as §1

[16] = molecular target: ETV6 (Homo sapiens, UniProt P41212 1-452)
How it was run: as §1

ETV5, sequence (P41161 whole entry): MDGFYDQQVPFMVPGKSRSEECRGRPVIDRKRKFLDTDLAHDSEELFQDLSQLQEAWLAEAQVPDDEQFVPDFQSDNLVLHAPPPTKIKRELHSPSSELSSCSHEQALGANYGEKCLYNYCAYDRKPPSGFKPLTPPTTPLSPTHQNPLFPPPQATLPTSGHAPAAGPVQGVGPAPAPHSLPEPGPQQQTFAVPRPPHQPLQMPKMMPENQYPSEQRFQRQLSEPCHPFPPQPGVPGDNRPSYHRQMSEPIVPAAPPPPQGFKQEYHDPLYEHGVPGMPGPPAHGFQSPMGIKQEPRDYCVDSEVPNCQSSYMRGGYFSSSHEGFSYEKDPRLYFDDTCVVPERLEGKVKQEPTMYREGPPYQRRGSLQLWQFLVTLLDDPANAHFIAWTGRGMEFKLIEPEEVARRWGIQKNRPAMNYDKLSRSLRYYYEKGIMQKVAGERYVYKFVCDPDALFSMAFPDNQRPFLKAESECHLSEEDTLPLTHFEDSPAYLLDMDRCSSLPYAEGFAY
ELF4, sequence (Q99607 whole entry): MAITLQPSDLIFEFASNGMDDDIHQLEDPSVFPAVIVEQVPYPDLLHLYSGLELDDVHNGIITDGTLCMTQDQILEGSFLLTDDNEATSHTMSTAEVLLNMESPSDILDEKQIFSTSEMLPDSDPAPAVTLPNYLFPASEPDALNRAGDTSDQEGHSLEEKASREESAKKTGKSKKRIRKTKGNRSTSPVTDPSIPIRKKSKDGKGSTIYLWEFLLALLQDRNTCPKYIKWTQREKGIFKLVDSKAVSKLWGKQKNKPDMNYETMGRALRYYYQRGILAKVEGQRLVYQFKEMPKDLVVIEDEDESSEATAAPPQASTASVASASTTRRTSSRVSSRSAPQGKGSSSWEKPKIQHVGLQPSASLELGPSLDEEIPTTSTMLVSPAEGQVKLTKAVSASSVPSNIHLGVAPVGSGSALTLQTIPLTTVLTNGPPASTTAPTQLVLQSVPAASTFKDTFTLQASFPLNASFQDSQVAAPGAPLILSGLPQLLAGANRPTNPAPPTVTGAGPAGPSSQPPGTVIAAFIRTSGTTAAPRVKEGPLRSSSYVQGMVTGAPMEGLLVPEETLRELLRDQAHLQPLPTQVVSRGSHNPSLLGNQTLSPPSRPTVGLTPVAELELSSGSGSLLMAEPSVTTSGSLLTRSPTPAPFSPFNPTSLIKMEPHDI
ETV6, sequence (P41212 whole entry): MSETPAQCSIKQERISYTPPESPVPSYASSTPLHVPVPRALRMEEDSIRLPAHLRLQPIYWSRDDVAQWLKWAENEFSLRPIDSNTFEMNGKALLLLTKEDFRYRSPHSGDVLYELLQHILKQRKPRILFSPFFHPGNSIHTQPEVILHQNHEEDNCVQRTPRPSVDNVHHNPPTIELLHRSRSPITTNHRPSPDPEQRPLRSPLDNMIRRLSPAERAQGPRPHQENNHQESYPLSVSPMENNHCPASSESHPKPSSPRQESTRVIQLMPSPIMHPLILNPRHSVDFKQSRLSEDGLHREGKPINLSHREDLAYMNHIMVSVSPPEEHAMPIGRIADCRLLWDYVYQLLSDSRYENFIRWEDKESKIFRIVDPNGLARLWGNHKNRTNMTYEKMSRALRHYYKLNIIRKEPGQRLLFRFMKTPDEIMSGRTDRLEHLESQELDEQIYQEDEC
ETV1, sequence (P50549 whole entry): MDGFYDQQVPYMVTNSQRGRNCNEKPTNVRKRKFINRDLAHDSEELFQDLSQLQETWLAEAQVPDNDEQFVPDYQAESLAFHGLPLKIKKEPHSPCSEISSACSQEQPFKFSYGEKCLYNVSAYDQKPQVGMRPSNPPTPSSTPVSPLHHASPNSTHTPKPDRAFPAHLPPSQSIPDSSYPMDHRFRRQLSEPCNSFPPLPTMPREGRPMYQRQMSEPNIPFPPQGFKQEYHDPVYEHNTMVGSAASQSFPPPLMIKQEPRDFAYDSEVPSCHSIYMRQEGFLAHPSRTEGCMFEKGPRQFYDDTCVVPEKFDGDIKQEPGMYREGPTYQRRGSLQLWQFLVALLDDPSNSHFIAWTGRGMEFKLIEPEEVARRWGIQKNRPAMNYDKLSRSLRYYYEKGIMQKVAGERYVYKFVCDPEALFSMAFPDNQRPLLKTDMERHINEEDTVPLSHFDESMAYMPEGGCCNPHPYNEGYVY

Sequence	binding signal [1]	binding signal [2]	binding signal [3]	binding signal [4]	binding signal [5]	binding signal [6]	binding signal [7]	binding signal [8]	binding signal [9]	binding signal [10]	binding signal [11]	binding signal [12]	binding signal [13]	binding signal [14]	binding signal [15]	binding signal [16]
ACTACA	1.17 fold enrichment (6-mer frequency, TF over GST control)	1.24 fold enrichment (6-mer frequency, TF over GST control)	1.06 fold enrichment (6-mer frequency, TF over GST control)	1.16 fold enrichment (6-mer frequency, TF over GST control)	1.07 fold enrichment (6-mer frequency, TF over GST control)	1.11 fold enrichment (6-mer frequency, TF over GST control)	1.04 fold enrichment (6-mer frequency, TF over GST control)	1.22 fold enrichment (6-mer frequency, TF over GST control)	1.13 fold enrichment (6-mer frequency, TF over GST control)	1.22 fold enrichment (6-mer frequency, TF over GST control)	1.15 fold enrichment (6-mer frequency, TF over GST control)	1.28 fold enrichment (6-mer frequency, TF over GST control)	1.11 fold enrichment (6-mer frequency, TF over GST control)	1.24 fold enrichment (6-mer frequency, TF over GST control)	1.19 fold enrichment (6-mer frequency, TF over GST control)	1.19 fold enrichment (6-mer frequency, TF over GST control)
GGATGT	2.08 fold enrichment (6-mer frequency, TF over GST control)	1.77 fold enrichment (6-mer frequency, TF over GST control)	1.41 fold enrichment (6-mer frequency, TF over GST control)	1.39 fold enrichment (6-mer frequency, TF over GST control)	1.36 fold enrichment (6-mer frequency, TF over GST control)	1.44 fold enrichment (6-mer frequency, TF over GST control)	1.61 fold enrichment (6-mer frequency, TF over GST control)	1.69 fold enrichment (6-mer frequency, TF over GST control)	1.41 fold enrichment (6-mer frequency, TF over GST control)	1.63 fold enrichment (6-mer frequency, TF over GST control)	1.72 fold enrichment (6-mer frequency, TF over GST control)	3.07 fold enrichment (6-mer frequency, TF over GST control)	1.45 fold enrichment (6-mer frequency, TF over GST control)	1.87 fold enrichment (6-mer frequency, TF over GST control)	1.78 fold enrichment (6-mer frequency, TF over GST control)	1.66 fold enrichment (6-mer frequency, TF over GST control)
ACGCTG	1.09 fold enrichment (6-mer frequency, TF over GST control)	1.08 fold enrichment (6-mer frequency, TF over GST control)	1.15 fold enrichment (6-mer frequency, TF over GST control)	1.17 fold enrichment (6-mer frequency, TF over GST control)	1.21 fold enrichment (6-mer frequency, TF over GST control)	1.05 fold enrichment (6-mer frequency, TF over GST control)	1.05 fold enrichment (6-mer frequency, TF over GST control)	1.12 fold enrichment (6-mer frequency, TF over GST control)	1.21 fold enrichment (6-mer frequency, TF over GST control)	1.15 fold enrichment (6-mer frequency, TF over GST control)	1.06 fold enrichment (6-mer frequency, TF over GST control)	1.24 fold enrichment (6-mer frequency, TF over GST control)	1.16 fold enrichment (6-mer frequency, TF over GST control)	1.09 fold enrichment (6-mer frequency, TF over GST control)	1.26 fold enrichment (6-mer frequency, TF over GST control)	1.09 fold enrichment (6-mer frequency, TF over GST control)
